Screening results from PubChem.
MCF10A rerep: induces DNA re-replication in MCF 10a normal breast cells; actives 2.9% (n = 350,000); MCF 10A DNA re-replication, Hoechst nuclear intensity, 48 h; AID 624296; Potency, µM (highest dose often 46.1 µM), for inactives: at the highest dose activity, positive = re-replication, most hits filed as activators; also: potency is read from the fitted curve at half-maximal effect; % of control where 0% means no effect; nearly all actives have a fitted effect of over 50% in size
BCR signal inh: blocks chronic active B-cell receptor signaling; Potency, µM (highest dose often 46.1 µM), inactives show top-dose activity change, negative = inhibition, hits mostly inhibitors; ABC-DLBCL IkBa-CBG/CBR reporter, luminescence ratio, 4 h; actives 0.05% (n = 340,000); active = well fitted inhibition curve with a large enough effect in the signal ratio, with a control signal flat, not every such curve was filed as active; inconclusive = small, poorly fitted or top-dose-only effect, or effect the other way, or a change in a side signal; the % refers to the signal ratio;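 also: potency is read from the fitted curve at half-maximal effect; plate controls were basal doxycycline-induced cells for no effect and cells given 10 µM MG132 for full effect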
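TMD8 ABC-DLBCL cells carrying doxycycline-inducible green luciferase fused to IkappaBalpha plus unfused red luciferase were exposed to compounds (up to 46 uM) for 4 hrs at 37C. Activity came from the overlap-corrected green/red luminescence ratio.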
IL-1B inflam inh: inhibitors of inflammasome signaling (IL-1 beta secretion); THP-1 LPS/ATP IL-1B secretion, AlphaLISA, 16 h; active compounds read low; activity change, % at 57.5 µM; actives 4.7% (n = 360,000); AID 743279; in the data active = activity change below about -50%; inconclusive = mostly about -30% to -49%; also: % is scaled to controls: 0 for no effect and ±100 for the full control effect
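THP-1 cells pretreated 1 hr with compounds (up to 57.5 uM final), then stimulated with LPS (250 ng/mL final) plus ATP (1.25 mM final); secreted IL-1B measured by AlphaLISA after 16 hr, decreased signal indicating inhibition.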
DT40 TDP1 no CPT: qHTS for Inhibitors of human tyrosyl-DNA phosphodiesterase 1 (TDP1): qHTS in cells in absence of CPT | DT40 Tdp1-/- hTDP1 cells, no CPT, ATP luminescence, 48 h | Potency, µM (series often up to 46.2 µM), for inactives: top-dose activity change, negative = growth inhibition, most hits filed as inhibitors | AID 686978, 2013 | actives 15% (n = 420,000); also: potency is read from the fitted curve at half-maximal effect; % is scaled to controls: 0 for no effect and ±100 for the full control effect; nearly all actives have a fitted effect of over 55% in size
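Camptothecin absent (DMSO only). Human TDP1-complemented DT40 knockout cells, 400 cells/well, 37 °C for minimum 48 hr; ATP measured via CellTiter-Glo, 30 min dark incubation, luminescence.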
SW480 rerep: inducers of DNA re-replication in SW480 colon cancer cells; SW480 DNA re-replication, Hoechst DNA content imaging, 48 h; actives 1.8% (n = 340,000); Potency, µM (highest dose often 46.1 µM), for inactives: top-dose re-replication activation, actives largely listed as activators; also: potency is read from the fitted curve at half-maximal effect; % of control where 0% means no effect; nearly all actives have a fitted effect of over 55% in size
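Per well, 250 cells were exposed to pinned compound for 48 hr. Nuclear DNA was visualised with Hoechst (40 min, 37 C) and total object intensity recorded by fluorescence scanning.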
DT40 TDP1 CPT: growth inhibition of DT40 Tdp1-/-;hTDP1 cells with camptothecin (screen for TDP1 inhibitors). Potency, µM (doses to about 46.2 µM), for the others: at the top dose activity change, negative = growth inhibition, hits mostly inhibitors. actives 12% (n = 420,000). chicken DT40 Tdp1-/-;hTDP1 cells + 20 nM CPT, ATP luminescence, 48 h; also: potency is read from the fitted curve at half-maximal effect; % is scaled to controls: 0 for no effect and ±100 for the full control effect; nearly all actives have a fitted effect of over 55% in size
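Cell growth measured by CellTiter-Glo luminescence after a minimum 48 h, 37 C compound exposure with 20 nM CPT in Tdp1-knockout DT40 cells stably expressing hTDP1, seeded 400/well; qHTS titration format.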
The depositor's hits bear a star; ? = inconclusive; / = no result shown; ! = not confirmed by another sample; [ ] = another dose, or the depositor's remark. Most compounds without a hit are left out; they make up all but 19% or so of the library. Unless noted, calls follow the shape of the dose curve; as a rule, active = well fitted curve in the direction sought with a large enough effect; inconclusive = small, poorly fitted or top-dose-only effect, or another doubt; inactive = no such curve, though single readings can be large; an effect the other way counts as inactive or inconclusive.

SMILES	MCF10A rerep	BCR signal inh	IL-1B inflam inh	DT40 TDP1 no CPT	SW480 rerep	DT40 TDP1 CPT
COc1ccc(NC(=O)CN(C)C(=O)CSc2nc3ccccc3s2)cc1	-6%	5%	10	?	-64%	5%
C[C@H](CO)N1C[C@H](C)[C@@H](CN(C)C(=O)c2cc(-c3ccccc3)on2)OCc2cn(nn2)CCCC1=O	/	/	6	13%	/	-2%
CSc1cccc(NC(=S)N(CCCN2CCCC2)Cc2cccs2)c1	-4%	-4%	?	?	10%	?
C[C@H](CO)N1C[C@H](C)[C@H](CN(C)S(=O)(=O)c2cn(C)cn2)Oc2ccc(NC(=O)Nc3ccc(C(F)(F)F)cc3)cc2CC1=O	?	?	33	13µM*	?	?
O=[N+]([O-])/C=C\c1ccc(N2CCOCC2)cc1	16%	/	-80*	16µM*	15µM*	15µM*
O=C1C(Br)=Cc2cccc3cccc1c23	1%	-8%	-75*	-6%	-3%	10%
COCC(C)NC(=O)c1ccc(N(C)C)cc1 (stereo not given)	14%	0%	-18	0%	-16%	9%
COc1cc(C(C(=O)NC2CCCCC2)N(C(=O)Cc2c[nH]c3ccccc23)c2ccccc2C)cc(OC)c1OC (stereo not given)	17%	-16%	?	-26%	1%	-7%
Cc1ccc2sc(N3CCN(C(=O)C4COc5ccccc5O4)CC3)nc2c1C (stereo not given)	/	6%	/	?	/	?
O=C(NC(=S)NCc1cccnc1)c1ccc([N+](=O)[O-])cc1	-3%	5%	0	-10%	-2%	-26%
COc1ccc(-c2[nH]c(-c3ccc(Cl)cc3)nc2SCC(=O)Nc2nccs2)cc1	?	0%	-16	23µM*	0%	16µM*
COc1ccc(/C=N/NC(=O)OC(C)(C)C)cc1OC	0%	12%	10	-4%	0%	2%
CCN(CC)S(=O)(=O)c1cc(C(=O)Nc2cc(C)[nH]n2)ccc1Cl	13%	-1%	14	4%	23%	-5%
COc1ccc(NC(=O)c2cccc(S(=O)(=O)N(C)c3ccccc3)c2)cn1	16%	?	10	16µM*	-1%	16µM*
CCOc1ccc(NC(=O)Cn2c(=O)n(CCCCC(=O)NCCc3ccc(Cl)cc3)c(=O)c3ccccc32)cc1	/	/	/	-25%	/	?
CC(C)C(=O)Nc1ccc(Sc2ccc(F)cc2)cc1	6%	6%	-3	16µM*	4%	16µM*
O=C(Nc1cccc([N+](=O)[O-])c1)C1C2CC/C=C\CCC21 (stereo not given)	?	?	-5	18µM*	2%	-28%
Cc1cccc(-n2ncc3c2CCCC3NC(=O)C2(C(N)=O)CC2)c1C (stereo not given)	5%	-4%	12	?	5%	10µM*
Nc1nonc1-n1nnc(C(=O)N/N=C/c2cccc(Cl)c2)c1-c1cccs1	6%	?	?	-10%	-2%	-26%
CC(C)N1CCN(Cc2cccn2-c2nccs2)CC1CCO (stereo not given)	-3%[9.22 µM]	15%	-6	4%	-37%	1%
Cc1cc(NC(=O)c2ccccc2F)on1	3%	-1%	-3	3%	21µM*	13µM*
COc1ccccc1OCC(O)Cn1c(Br)nc2c1c(=O)[nH]c(=O)n2C (stereo not given)	2%	0%	34	15µM*	-1%	?
Cc1cc(-c2ccc(C(C)C)c(S(=O)(=O)N3CCN(c4ccccc4)CC3)c2)on1	?	?	31	2.1µM*	6.5µM*	2.6µM*
CC(=O)O[C@H]1CC[C@@]2(C)[C@@H](CC[C@H]3[C@@H]4CC[C@H](C(C)O)[C@@]4(C)CC(=O)[C@@H]32)C1 (stereo not given in full)	?	3%	-12	?	0%	-30%
COc1ccc(C)cc1NC(=O)C(=O)NNC(=O)COc1ccc(Cl)cc1	21µM*	-3%	6	23µM*	-7%	?
SMILES	MCF10A rerep	BCR signal inh	IL-1B inflam inh	DT40 TDP1 no CPT	SW480 rerep	DT40 TDP1 CPT
COc1ccc(NC(=O)c2ccc(CN3CCc4ccccc4C3)cc2)c(OC)c1	-1%	0%	-2	?	-8%	23µM*
Cc1ccc(C(=O)OCC(=O)Nc2ccccc2)cc1NC(=O)c1ccco1	127%[0.0737 µM]	-10%	15	-4%	?	-9%
CCOc1ccc(OCC(=O)OCC(=O)N2CCN(S(=O)(=O)c3ccc(C)cc3C)CC2)cc1	3%	/	0	13%	-20%	-11%
CC1CCN(c2nn3c(=O)c(C(=O)NC(C)C)cnc3s2)CC1	/	/	/	?	/	-19%
COC(=O)c1ccc(-c2ccc(F)cc2)nc1C	-6%	?	-6	-3%	29µM*	-15%
Cc1nnc(-c2cccc(Br)c2)c2cn(-c3cccc(Br)c3)nc12	?	?	0	16µM*	-5%	?
CC(=O)N(Cc1ccccc1)C(CC(=O)NCc1ccccc1)C(=O)O (stereo not given)	-2%	/	-1	-20%	-3%	-3%
Cc1ccsc1C(=O)N1CCCC(C)(C(=O)NS(=O)(=O)C2CC2)C1 (stereo not given)	/	/	20	?	/	-55%
O=C1ON(Cc2ccccc2)C(c2ccccc2)N1c1ccccc1 (stereo not given)	8%	/	-1	-10%	-3%	6%
CC(C)NC[C@H]1CCc2cc(CO)c([N+](=O)[O-])cc2N1	-5%[20.6 µM]	/	/	/	-6%[20.6 µM]	/
CCO[C@H]1OC(C(=O)NCc2nc3ccccc3[nH]2)=C[C@@H](C2CC2)[C@@H]1CCCO	3.7µM*	?	50	0.58µM*	3.3µM*	0.82µM*
CC(=O)Nc1ccc(Nc2cc(C)nc3c(-c4ccccc4)cnn23)cc1	?	18%	-21	16µM*	10%	?
COc1ccc(CN2C(=O)Cc3c2nc(N)c2c(N)nc(N4CCOCC4)c(C#N)c32)cc1	-1%	-5%	-23	21µM*	-2%	15µM*
COC(=O)c1ccc2c(=O)n(CCCCCC(=O)NCc3ccccc3)c(=O)[nH]c2c1	11%	?	36	-18%	0%	-18%
CCOc1ccccc1CN1CCNC(=O)C1CC(=O)N(C)C1CCOCC1 (stereo not given)	-2%	2%	14	14%	?	-28%
CCn1c(SCC(=O)NC2CCCCC2)nnc1-c1ccccc1F	-9%	3%	3	-7%	1%	1%
O=C(COc1ccccc1Cl)Nc1cccc(S(=O)(=O)NC2=NCCCCC2)c1	9%	-23%	-25	?	-6%	?
COc1ccccc1NC(=O)Cc1noc(CSc2cccc[n+]2[O-])n1	1%	23µM*	0	-4%	1%	-1%
